According to ChEMBL document CHEMBL3988442, “University of Dundee, Small-Polar-MMV Screening Library” (2021):
The campaign covered roughly 48,000 compounds. About 13,000 (27%) showed an effect of 50% or more. The list shows a part of the results.

System: Wolbachia pipientis
Assay: Anti-Wolbachia Cell-Based Screen
Format: functional
Design: scale not given: in the data most compounds retested in dose-response had high values
Conditions: 5 µM

Structure (SMILES) | Percent Effect [%]
CN(C)C(=O)N1CCCC(C(=O)N(C)CCCc2cnn(C)c2)C1 (configuration not stated) | 4.306
Cn1ccc(C(=O)Nc2cc(F)ccc2OCC2CCCO2)cc1=O (configuration not stated) | 108.3
COCC1CN(Cc2c(C)noc2C)Cc2ccnn2C1.O=C(O)C(F)(F)F.O=C(O)C(F)(F)F (configuration not stated) | -2.816
COc1ncccc1NC(=O)N(Cc1ccco1)C1CC1 | 106.8
O=C1CC(NS(=O)(=O)N2CCOCC2)CN1CCc1ccccc1 (configuration not stated) | 3.785
Cc1ccsc1C(=O)Nc1cc(Br)c(=O)n(C)c1 | -6.468
CN(Cc1ccc(F)c2cccnc12)C1CCS(=O)(=O)C1 (configuration not stated) | 8.686
CN(Cc1ccco1)Cc1ccccc1CNC(=O)c1ccncc1 | 21.51
CC(C)CN(Cc1ccc(-n2cncn2)cc1)Cc1ccccn1 | 111.5
CC(CNC(=O)Nc1cn[nH]c1)N1CCCC1 (configuration not stated) | 127.7
Cc1nc(C(NC(=O)CC(F)(F)F)c2ccc(Cl)cc2)no1 (configuration not stated) | 0.7806
CS(=O)(=O)N1CCn2c(C(=O)N3CCOCC3)cnc2C1 | -13.12
CC(C)=CCC1(C(=O)O)CCCN(c2cc(N)ncn2)C1 (configuration not stated) | -4.514
CCC(CC)CS(=O)(=O)NC(=O)C1CCC1 | -17.91
CCOc1cccc(COC(=O)c2cc(Cl)ccn2)n1 | -4.3
Cc1ccc([C@@H]2CN(C(=O)c3cc[nH]c3)C[C@H]2NC(=O)C2CC2)cc1 | 18.05
Cc1ccccc1N1CCN(C(=O)c2ncc(F)cc2F)C(C)C1 (configuration not stated) | 9.425
C=C(C)COc1ccccc1C(=O)NCCCc1nnn[nH]1 | 115.9
CC1(NC(=O)Cc2csc(C(C)(C)C)n2)CCS(=O)(=O)C1 (configuration not stated) | -4.538
Cc1ccc(CN2C[C@@H]3COC[C@H](NS(C)(=O)=O)[C@@H]3C2)o1.O=C(O)C(F)(F)F | 6.614
N#CCCN(CC1CCCO1)C(=O)c1ccsc1 (configuration not stated) | 115.2
Cn1cccc1C(=O)N1CC[C@H]2[C@H](CO[C@H]2CNS(C)(=O)=O)C1 | -6.617
CCN(CC)C(=O)Cn1ccc2cc(NC(=O)C3CC3)ccc21 | -9.83

Structure (SMILES) | Percent Effect [%]
Cc1cnn(CCNCc2ccc(F)cc2Cl)c1 | -9.942
O=C(Cc1ccsc1)N1CCOC(c2nc(-c3ncccn3)no2)C1 (configuration not stated) | 131.4
CC(=O)N1C[C@@H](c2ccsc2)[C@@H]2CN(Cc3ccccc3C)CC[C@@H]21 | 115.6
COc1cccc2cc(CNC(C)(C)C(=O)N3CCC(O)CC3)oc12 | -3.796
O=C(NCCn1cccn1)C1CCC(=O)N(CC2CCCCC2)C1 (configuration not stated) | 7.611
Cc1c(NCc2cccnc2)cccc1C(=O)N1CCC(N(C)C)C1 (configuration not stated) | 115.4
CNC(=O)COC1COC2(CCN(Cc3cccnc3OC)CC2)C1.O=C(O)C(F)(F)F (configuration not stated) | 91.78
CN(Cc1nc(C(F)(F)F)cs1)C(=O)CCc1cccnc1 | 99.2
COc1cccc(-c2cc(NCc3cscn3)n(C)n2)c1 | -6.796
Cc1cc(C)n(-c2ccc(C(C)NS(N)(=O)=O)cc2)n1 (configuration not stated) | -26.74
CC(C)NC(=O)N1CCCC(c2nnc(CN3CCOCC3)n2C)C1 (configuration not stated) | 7.81
CC(NC(=O)NCCCn1cncn1)c1ccccc1Cl (configuration not stated) | -1.417
CCCn1[nH]cc/c1=N\C(=O)CN1CCCC1Cn1cc(C)cn1 (configuration not stated) | -13.34
c1cc(-c2noc(CN3CCn4c(nnc4C4CC4)C3)n2)co1 | -9.374
O=C(c1cnc(-c2cccs2)s1)N1CCCN2CCCC2C1 (configuration not stated) | 13.8
O=C(O)c1cc(-c2cccnc2)cc(S(=O)(=O)NCc2ccccn2)c1 | -2.76
CN(C)C(=O)NC1COC2(CCN(Cc3nccn3C)CC2)C1 (configuration not stated) | 15.08
Cc1noc(C)c1CN1CCn2cc(CN3CCOCC3)nc2C1 | 95.37
O=C(O)c1cccn1-c1ccc2c(c1)OCCO2 | 96.33
Cc1nn(C)c(C)c1C1CCCN1CC(=O)Nc1ccncc1 (configuration not stated) | 1.396
CCn1ncnc1C(NC(=O)CC1CCN(C(C)C)CC1)C1CC1 (configuration not stated) | -0.6358
CC(C)n1cc(CN2CCCN(C(=O)CC3CCCCC3)CC2)cn1 | 102.4
Cc1cnn(CCNCc2cc(=O)n3cc(Cl)ccc3n2)c1 | -2.605

Structure (SMILES) | Percent Effect [%]
O=C(COCc1ccccc1)N1CCN(Cc2ccccc2F)C(=O)C1 | -37.48
O=C(c1cnccn1)N1CCN(Cc2csc(-c3ccccc3)n2)CC1 | 5.031
CCC(C)c1noc(C2CCN(C(=O)c3cccnc3)CC2)n1 (configuration not stated) | -14.35
Cc1cccc(C(=O)N2C[C@@H]3OCCN(c4ncccn4)[C@@H]3C2)n1.O=C(O)C(F)(F)F.O=C(O)C(F)(F)F | -4.674
Cc1cccc(CN2CCC3(CCCN(Cc4cnn(C)c4)C3)C2=O)n1 (configuration not stated) | 94.18
Cc1ccccc1C(=O)N1C[C@@H]2CCN(c3cccnc3)C[C@@H]2C1.O=C(O)C(F)(F)F | 9.875
CC(C)Cc1noc(CN2CCOCC2C)n1 (configuration not stated) | 87.61
CC(=O)NC(C)C(=O)N(Cc1ccc(C)c(C)c1)C1CC1 (configuration not stated) | -3.122
Cn1ccnc1CN1CCN(c2ccc(C#N)cn2)CC1 | -0.9775
O=C(O)C(F)(F)F.O=C(c1ccncc1)N1CCCC2(COCCN(c3ccccc3)C2)C1 (configuration not stated) | 3.35
CCCOc1ccc2c(c1)OCC(C(=O)NC(C)Cn1ccnc1)=C2 (configuration not stated) | 6.426
CN1CCCC[C@@H]2[C@H]1[C@@H](c1ccccc1)CCN2C(=O)c1ccncc1 | 88.59
O=S(=O)(Nc1cn[nH]c1)c1ccc(Br)c(F)c1 | -16.59
O=C(c1cccs1)N1CCc2nnc(COc3cncnc3)n2CC1 | 6.421
CCN(c1ccc(C(=O)N2CCCCCC2)cc1)S(=O)(=O)CC | 148.2
CN1CCCn2c(nc(CNS(=O)(=O)C3CC3)cc2=O)C1.O=C(O)C(F)(F)F | -4.96
COc1ccccc1OCC(=O)N1C[C@@H]2CN(C)CCO[C@@H]2C1.O=C(O)C(F)(F)F | -10.13
Cc1nc(CN(C)C2CCN(Cc3nnc(C4CC4)o3)C2)no1 (configuration not stated) | 115.8
CCc1cnc(N2C[C@@H](NC(=O)c3cscn3)[C@H]3COC[C@H]32)nc1.O=C(O)C(F)(F)F | -6.299
CS(=O)(=O)CCC(=O)N1CCC(c2ccc(F)c(F)c2)CC1 | -5.239
COCCn1ccnc1C1CCCN(C(=O)c2ccncc2F)C1 (configuration not stated) | 0
Cc1cccc(CNC2CCN(CCc3ccncc3)CC2)c1C | -28.44
CCn1cc(CN2CCC(C3CCN(C)CC3)CC2)cc1C#N | 8.542

Structure (SMILES) | Percent Effect [%]
CCS(=O)(=O)c1ncc(CN(C)Cc2cccc(OC)c2)n1CCOC | -4.749
O=C(CO)N1CCN(S(=O)(=O)CCCF)CC1 | -8.107
CN(Cc1ccc2c(c1)OCO2)C(=O)c1ccc(C2CCCO2)s1 (configuration not stated) | -6.874
Cc1ccc(N2CC[C@H]3[C@@H]2CCC(=O)N3CCN2CCOCC2)nn1.O=C(O)C(F)(F)F | -26.64
CN(Cc1csc2ccccc12)C(=O)NC1CCS(=O)(=O)C1 (configuration not stated) | -6.965
CC(C)NC(=O)CSc1nc2c(cnn2CCO)c(=O)[nH]1 | 147.9
CC(C)C(=O)N1CCN(C(=O)c2cscn2)[C@H]2CS(=O)(=O)C[C@H]21 | 2.64
Cc1nc(CN2C[C@@H]3CN(C(=O)c4cnccn4)C[C@@H]3C2=O)cs1 | 9.269
CCC(=O)N1CCN(c2cc(N(C)C)cnn2)CC1 | 6.449
CCC[C@H]1CN(Cc2ccc(N(C)C)nc2)C[C@@H]1NS(=O)(=O)CC | 9.48
Cc1cc(CN(C)C(=O)NC(C)c2nncn2C)no1 (configuration not stated) | 1.763
CCN1C(=O)[C@H]2CN(CC(C)C)C[C@H]2C12CCN(C(=O)NC(C)C)CC2.O=C(O)C(F)(F)F | -7.35
Cc1nnc(CN(C)C2CCN(Cc3nnc(C4CCC4)o3)C2)n1C (configuration not stated) | 92.95
CCc1nc(NCCCn2cccn2)c2c(n1)c(C)nn2C | 10.76
Cn1ccnc1CN1CC[C@@H]2[C@@H](CCC(=O)N2CCc2c[nH]cn2)C1 | 16.03
Cc1occc1C(=O)N1CCCC(c2nncn2C)C1 (configuration not stated) | 118
O=C(NCCc1cccc(F)c1)c1nc2c(s1)CCCN2C(=O)C1CC1 | 109.4
CCOc1ccc(CN2C(=O)CC(CC)(CC)C2=O)nc1 | 8.891
NC(=O)N1CCCC(C(=O)NCCOc2ccc(F)cc2F)C1 (configuration not stated) | -7.563
Cn1cccc1C(=O)NCc1cnc2n1CCN(C(N)=O)CC2 | -2.634
CC(=O)N1CCc2nc3sc(C(N)=O)c(N)c3c(C(F)(F)F)c2C1 | 0.4865
Cc1nc(C(Cc2ccsc2)NC(=O)CN2CCOCC2)sc1C (configuration not stated) | 171.6
CCCC(=O)N(CCCN1CCOCC1)c1nc2c(F)cccc2s1.Cl | 33.03

Structure (SMILES) | Percent Effect [%]
CCOC(=O)C1CC2(CCOCC2)N2CCC(=O)N12 (configuration not stated) | 102.8
O=C(CN1CCCC1Cn1cccn1)NC1CCOCC1 (configuration not stated) | -8.305
Cc1ccc(C(=O)N2C[C@@H]3CN(c4ncccn4)C[C@@H]3C2)cn1 | 1.13
CC(Nc1ccc(CCN2CCOCC2)cc1)C(=O)N(C)CCC#N (configuration not stated) | 7.396
CC(C)c1nnc(NC(=O)Cc2csc(-c3nnc[nH]3)n2)s1 | 3.837
Cn1cc(CN2CC[C@H]3C[C@H](c4nc(C5CC5)cs4)O[C@@H]3C2)cn1 | 15.37
CC(C)(C)n1ncc2c1NC(=O)CC2c1ccc(OCC(N)=O)cc1 (configuration not stated) | -0.952
Cc1ccc(C(=O)N2CCN(S(C)(=O)=O)CC2)cc1N1CCNC1=O | 0.6513
CS(=O)(=O)NC[C@H]1Cn2c(-c3ccc4c(c3)OCCO4)cnc2CO1 | -15.67
O=C(O)C(F)(F)F.O=C1[C@H]2CN(CC3CCOCC3)C[C@H]2CN1Cc1cccc(F)c1 | -3.595
CC(C)c1cc(CNC(=O)N2CCC(Cc3cnn(C)c3)C2)on1 (configuration not stated) | 2.959
Cn1nc(C2CCCN(Cc3ccc(F)cc3F)C2)c2nccnc21 (configuration not stated) | 118.1
Cc1noc(NCc2ccc(F)cc2)n1 | 5.861
CCOC(=O)[C@]12CCCN(Cc3ccco3)C[C@H]1CN(S(C)(=O)=O)C2.O=C(O)C(F)(F)F | 113.6
COc1ccc2c(c1)Cc1c-2nc(N)c(C#N)c1C1CCOC1 (configuration not stated) | 55.98
CCn1nc2c(cc1=O)CN(Cc1nc(CCOC)no1)CC2 | -7.437
Cc1ccc2c(c1)[C@@H](CC(=O)N(C)C)CCO2 | 103.2
O=C(c1cc2c([nH]c1=O)CCC2)N1CCCCCC1c1ccncc1 (configuration not stated) | 23.88
Cc1nc(CN2CCCC(NCc3nc4ccccc4s3)C2)no1 (configuration not stated) | 116.1
COc1cc(C(=O)NS(=O)(=O)c2cccc(C#N)c2)cc(Cl)c1OC | 0.151
